TDP1 cell CPT: qHTS for Inhibitors of human tyrosyl-DNA phosphodiesterase 1 (TDP1): qHTS in cells in presence of CPT | chicken DT40 Tdp1-/-;hTDP1 cells + 20 nM CPT, ATP luminescence, 48 h | Potency, µM (series often up to 46.2 µM), most hits filed as inhibitors | 420,000 compounds, 12% hits; further: nearly all actives have a fitted effect of over 55% in size
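Cell growth measured by CellTiter-Glo luminescence after a minimum 48 h, 37 C compound exposure with 20 nM CPT in Tdp1-knockout DT40 cells stably expressing hTDP1, seeded 400/well; qHTS titration format.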
TDP1 block: qHTS Assay for Inhibitors of Tyrosyl-DNA Phosphodiesterase (TDP1) | Tyrosyl-DNA phosphodiesterase 1 (Homo sapiens), Q9NUW8 | recombinant TDP1, AlphaScreen DNA substrate cleavage | Potency, µM (highest dose often 130 µM), hits mostly inhibitors | 350,000 compounds, 0.28% hits | AID 485290, 2010; further: nearly all actives have a fitted effect of over 40% in size
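Here, a 5' biotin and 3' phosphotyrosine-FITC DNA oligonucleotide reports Tdp1 activity: intact substrate bridges AlphaScreen beads, while cleavage leaves a 3' phosphate and drops signal. All incubations at room temperature.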
ClpP mod: qHTS Assay for Activators of ClpP. purified B. subtilis ClpP, FRET peptide cleavage, 20 min. Potency, µM (top dose mostly 57.5 µM). 340,000 compounds, 1.9% hits. AID 651965, 2013; active means well fitted falling curve with a large enough effect; inconclusive means small, poorly fitted or top-dose-only effect; inactive means no such curve, though single readings can be large or run the other way; further: the source files actives as falling curves though it sought activators and does not explain the sign; nearly all actives have a fitted effect of over 65% in size
Target sequence (P80244 whole entry, looked up): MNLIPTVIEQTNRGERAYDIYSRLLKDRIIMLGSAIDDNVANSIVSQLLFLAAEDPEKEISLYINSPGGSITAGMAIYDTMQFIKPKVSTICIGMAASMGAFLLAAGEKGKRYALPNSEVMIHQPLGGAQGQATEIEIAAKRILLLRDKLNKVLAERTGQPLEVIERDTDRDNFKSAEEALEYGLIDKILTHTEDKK
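ClpP 10 microg/mL final, pH 8 Tris/KCl buffer with BSA, glycerol, Tween-20; compound pinned in; FRET-FV substrate; RT 20 min; Ex320/Em430; ΔFRET vs ADEP 5.8 microM, DMSO, no enzyme.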
DT40 TDP1 no CPT: qHTS for Inhibitors of human tyrosyl-DNA phosphodiesterase 1 (TDP1): qHTS in cells in absence of CPT | DT40 Tdp1-/- hTDP1 cells, no CPT, ATP luminescence, 48 h | Potency, µM (series often up to 46.2 µM), hits mostly inhibitors | 420,000 compounds, 15% hits | AID 686978, 2013; further: nearly all actives have a fitted effect of over 55% in size
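Chicken DT40 Tdp1-/- cells stably complemented with human TDP1 were seeded at 400 cells/well with DMSO in place of 20 nM camptothecin. After compound pinning, cells grew at least 48 hr at 37 °C; viability read by CellTiter-Glo luminescence.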
Large screens that a line does not name were inactive. Most compounds without a hit are left out; they make up all but 17% or so of the library. Unless noted, the call rests on the fitted dose curve; in most records, active means well fitted curve in the direction sought with a large enough effect; inconclusive means small, poorly fitted or top-dose-only effect, or another doubt; inactive means no such curve, though single readings can be large; an effect the other way counts as inactive or inconclusive.

CCCN1CCC(=NNc2ccc(S(N)(=O)=O)cc2[N+](=O)[O-])CC1	ClpP mod 14µM
Cc1ccc(S(=O)(=O)N2[C@@H](CO)CO[C@H]2CC(=O)c2cccs2)cc1	TDP1 cell CPT inconclusive, DT40 TDP1 no CPT inconclusive (no result: TDP1 block)
CC(C)C[C@@H](CNCC(=O)[C@H](Cc1c[nH]c2ccccc12)NC(=O)c1[nH]cnc1C(=O)N[C@@H](C)CN)NC(=O)c1nc[nH]c1C(=O)N[C@@H](Cc1ccccc1)C(=O)O	none (no result: TDP1 block)
CN(Cc1ccccc1)S(=O)(=O)c1ccc(NC(=O)c2cc(=O)c3ccccc3o2)cc1	TDP1 cell CPT 13µM, DT40 TDP1 no CPT 16µM
C[C@@H]1CN([C@@H](C)CO)C(=O)CCCn2nncc2CO[C@H]1CN(C)S(=O)(=O)c1ccccc1F	none (no result: TDP1 block)
CCCCCCSc1ccc([C@@H]2[C@H]3C(=O)N(CC)C(=O)[C@H]3[C@]3(C(=O)OC)CCCCN23)cc1OC	TDP1 cell CPT 21µM, DT40 TDP1 no CPT inconclusive
Cc1cc(Nc2ccc(Br)cc2)nc(C)n1	DT40 TDP1 no CPT inconclusive
Cc1ccc(NC(=O)NCc2ccc3c(c2)OCO3)c(C)c1	none (no result: ClpP mod)
COc1ccccc1NC(=O)c1cc2c(CO)cnc(C)c2oc1=Nc1cc(OC)c(OC)c(OC)c1	none (no result: TDP1 block)
CCN(CC)CCOc1ccc(-c2c(C)c3c(ccc4ccccc43)oc2=O)cc1	none (no result: TDP1 block)
CC(C)C1C(=O)N(Cc2cn(CC3CCCCC3)nn2)CCS(=O)(=O)N1Cc1ccc(-c2ccc(F)nc2)cc1 (stereo not drawn)	TDP1 cell CPT inconclusive, DT40 TDP1 no CPT 13µM (no result: TDP1 block)
CC(C)(C)C(=O)COc1ccccc1[N+](=O)[O-]	TDP1 cell CPT 15µM, DT40 TDP1 no CPT inconclusive
COc1cccc(NC(=O)CN(C)C(=O)C(Sc2ccccc2)c2ccccc2)c1 (stereo not drawn)	ClpP mod 28µM, DT40 TDP1 no CPT inconclusive
CN(Cc1ccccc1)C(=O)c1[nH]cnc1C(=O)Nc1ccccc1F	none (no result: TDP1 block)
Cc1ccc(NC(=S)NCc2ccc3c(c2)cc(C)n3C)c(C)c1	TDP1 cell CPT 23µM, DT40 TDP1 no CPT 23µM
CCOC(=O)c1cc(-c2ccccc2)n(CCC(=O)NCc2ccccc2Cl)c1C	TDP1 cell CPT inconclusive, DT40 TDP1 no CPT 13µM
c1coc(CNc2nc3sc4c(c3c3ncnn23)CCCC4)c1	TDP1 cell CPT inconclusive, DT40 TDP1 no CPT 12µM
COc1ccc(-c2csc3ncnc(N4CCN(C(=O)c5ccco5)CC4)c23)cc1	TDP1 cell CPT 23µM, DT40 TDP1 no CPT inconclusive
CC(C)(C)C(=O)Nc1ccc(C(=O)Nc2cccc(Oc3ccc(C(=O)O)c(C(=O)O)c3)c2)cc1	TDP1 block 35.5µM
Cc1ccc(OCCn2cc(C(=O)c3cccs3)c3ccccc32)cc1	TDP1 cell CPT 18µM, DT40 TDP1 no CPT 13µM
COc1ccc(C(CNC(=O)c2cccc(S(=O)(=O)Nc3ccc(F)cc3)c2)N(C)C)cc1 (stereo not drawn)	TDP1 cell CPT inconclusive, DT40 TDP1 no CPT inconclusive
Cc1ccc(C)c(NC(=S)NC(NC(=O)Cc2ccccc2)C(Cl)(Cl)Cl)c1 (stereo not drawn)	none
Cc1ccc(Cl)cc1NS(=O)(=O)c1cc2c3c(c1)CC(=O)N3CCC2	TDP1 cell CPT inconclusive, DT40 TDP1 no CPT inconclusive
COCCNC(=O)CN(C(=O)CCC(=O)Nc1ccccn1)c1ccc(C)cc1C	none (no result: TDP1 block)
Cc1ccc(Cl)cc1NC(=O)CSCc1cnn(-c2ccccc2)c1-n1cccc1	TDP1 cell CPT 16.4µM, DT40 TDP1 no CPT 16.4µM
COc1ccc(S(=O)(=O)N(C)C[C@@H]2OCCCC[C@H](C)Oc3ccc(NC(=O)Nc4ccc(C(F)(F)F)cc4)cc3C(=O)N([C@H](C)CO)C[C@H]2C)cc1	DT40 TDP1 no CPT 7.3µM (no result: TDP1 block)
CCOc1ccccc1NC(=O)Nc1ccc2c(c1)OCO2	TDP1 cell CPT inconclusive
CCOc1ccc(N(C(=O)/C=C/C(=O)Nc2cc(C)on2)C(C(=O)NC2CCCC2)c2ccccc2C)cc1 (stereo not drawn)	TDP1 cell CPT 16µM, DT40 TDP1 no CPT 16µM
O=C(c1cc(S(=O)(=O)N2CCOCC2)ccc1Cl)N1CCC(Cc2ccccc2)CC1	TDP1 cell CPT inconclusive, DT40 TDP1 no CPT inconclusive (no result: TDP1 block)
Cc1ccc(CNc2ccc3c(c2)ncn3C)cc1	ClpP mod 25.1µM
Cc1ccc(CNC(=O)c2cc3c(s2)-c2ccc(Cl)cc2SC3)cc1	TDP1 cell CPT inconclusive

Bioassay records as filed in PubChem.
